Source: PubChem BioAssay (National Center for Advancing Translational Sciences (NCATS))
The list is not random: actives were taken first. Their share in the collection is about 10%.
BAZ2B inh – inhibitors of human BAZ2B bromodomain; Q9UIF8; AlphaScreen BAZ2B-H3K14Ac peptide displacement; Potency, µM (top dose mostly 114 µM), hits mostly inhibitors; 360,000 tested, 4.4% active; also: nearly all actives have a fitted effect of over 60% in size
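AlphaScreen displacement of biotin-H3(5-23)K14Ac peptide (50 nM final) from BAZ2B (50 nM final) in PBS pH 7.4, 0.01% Tween-20; complex preformed 30 min RT, then compounds (top 110 uM) 30 min RT, beads 20 min dark.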
G9a inh – G9a (human) methyltransferase inhibition; Q96KQ7; G9a H3K9 monomethylation, AlphaScreen, 2 h; Potency, µM (top dose mostly 102 µM), actives largely listed as inhibitors; 350,000 tested, 8.8% active; AID 504332; also: nearly all actives have a fitted effect of over 75% in size
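Quantitative HTS format: methyltransferase activity on a biotin-tagged H3K9 peptide is measured by AlphaScreen, using a rabbit anti-monomethyl-H3K9 antibody with streptavidin donor and anti-IgG acceptor beads. Final levels are 20 nM enzyme, 500 nM peptide, 20 uM SAM; 2 h RT.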
JMJD2A Tudor – blocks the human JMJD2A Tudor domain | O75164 | 390,000 tested, 4.4% active | AlphaScreen JMJD2A-Tudor / H3K4me3 peptide binding | Potency, µM (titrated, usually from 114 µM), hits mostly inhibitors | AID 504339; also: nearly all actives have a fitted effect of over 50% in size
HP1b chromo inh – inhibitors of HP1-beta chromodomain binding to methylated histone tails. Potency, µM (series often up to 114 µM), usual class: inhibitors. AID 540317. AlphaScreen HP1-beta / biotin-H3K9me3 peptide binding. 390,000 tested, 0.56% active; also: nearly all actives have a fitted effect of over 70% in size
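AlphaScreen: HP1-beta (50 nM) preformed 30 min with biotin-H3(1-18)K9me3 peptide (50 nM) in PBS pH 7.4, 0.01% Tween-20. Compound added for 30 min at RT, then streptavidin donor/nickel chelate acceptor beads (10 ug/mL) for 30 min.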
CtBP-E1A blk – blocks the CtBP interaction with E1A; AlphaScreen GST-E1A/His-CtBP binding, 1536-well; active compounds read low; activity change, % (test concentration not listed); 340,000 tested, 0.49% active; AID 651724; in the data active = activity change below about -65%; inconclusive = mostly about -30% to -63%
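Protein mix (5X: 125 nM each GST-E1A, His-CtBP) was incubated with pinned compound 2 h at 37 deg C in dark, in 50 mM Tris pH 8.0 buffer with 300 mM NaCl. Glutathione donor and nickel acceptor beads followed; AlphaScreen signal read after 1 h.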
Six1-Eya2 inh – blocks human Six1 binding to Eya2. Q15475+O00167. AlphaScreen GST-Six1/His-Eya2 binding, biochemical; active compounds read low. activity change, % (test concentration not listed). 360,000 tested, 0.56% active; in the data active = activity change below about -65%; inconclusive = mostly about -30% to -63%
Target sequence (O00167 whole entry, looked up): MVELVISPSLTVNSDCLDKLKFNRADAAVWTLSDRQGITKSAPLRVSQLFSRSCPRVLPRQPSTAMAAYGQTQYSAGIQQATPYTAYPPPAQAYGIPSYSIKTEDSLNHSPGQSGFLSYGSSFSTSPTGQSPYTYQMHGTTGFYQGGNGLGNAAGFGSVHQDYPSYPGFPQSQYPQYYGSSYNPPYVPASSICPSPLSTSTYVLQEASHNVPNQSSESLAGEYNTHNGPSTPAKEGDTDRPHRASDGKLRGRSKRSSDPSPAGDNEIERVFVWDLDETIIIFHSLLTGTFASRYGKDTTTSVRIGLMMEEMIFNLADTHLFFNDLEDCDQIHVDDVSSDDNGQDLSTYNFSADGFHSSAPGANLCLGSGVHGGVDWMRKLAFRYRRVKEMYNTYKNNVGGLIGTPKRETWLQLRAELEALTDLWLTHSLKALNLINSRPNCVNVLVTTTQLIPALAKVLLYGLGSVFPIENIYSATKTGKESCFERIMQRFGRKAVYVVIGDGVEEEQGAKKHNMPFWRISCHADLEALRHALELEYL
Target sequence (Q15475 whole entry, looked up): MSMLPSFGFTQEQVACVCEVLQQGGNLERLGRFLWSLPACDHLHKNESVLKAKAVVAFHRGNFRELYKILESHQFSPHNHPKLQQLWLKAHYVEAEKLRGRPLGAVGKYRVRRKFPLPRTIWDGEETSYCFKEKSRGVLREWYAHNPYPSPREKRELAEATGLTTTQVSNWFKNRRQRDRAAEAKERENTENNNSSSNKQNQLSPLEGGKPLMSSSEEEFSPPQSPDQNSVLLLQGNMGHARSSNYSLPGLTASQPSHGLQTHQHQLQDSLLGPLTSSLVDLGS
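Six1/Eya2 binding was read as AlphaScreen signal after compounds were pinned into GST-Six1 plus His-tagged Eya2 (5X stock 250/500 nM) in pH 8.0 Tris/NaCl/TCEP buffer, beads added, then incubated 1 h, 37 C, dark.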
Numbers stand for hits; i = inactive; ? = inconclusive; nt = not tested or not shown; ! = repeats disagree; [ ] = another dose, or the depositor's remark. Unless noted, calls follow the shape of the dose curve; as a rule, active = well fitted inhibition curve with a large enough effect; inconclusive = small, poorly fitted or top-dose-only effect; inactive = no such curve, though single readings can be large or run the other way.

SMILES	BAZ2B inh	G9a inh	JMJD2A Tudor	HP1b chromo inh	CtBP-E1A blk	Six1-Eya2 inh
Cc1ccccc1N1CCN(CC(=O)Nc2nc(C)c(C(=O)N(C)C)s2)CC1	i	i	?	i	i	i
O=C(Nc1ccc(C(=O)O)cc1)/C(=C\c1ccco1)NC(=O)c1ccco1	i	50.1µM	i	i	i	i
CC(C)(C)NC(=O)Nc1ccc(Cn2cc(C(F)(F)F)ccc2=O)cc1	i	i	31.6µM	i	i	i
Cc1ccc(N2CCN(S(=O)(=O)c3ccc4oc(=O)c5ncn(C)c5c4c3)CC2)c(C)c1	i	i	i	i	nt	nt
Cc1ccc2oc(-c3cccc(NC(=O)c4sc5c([N+](=O)[O-])cccc5c4Cl)c3)nc2c1	i	i	i	i	nt	nt
COc1ccc(-c2c(C3C4C=CCC(C)C4C(=O)N3Cc3ccccc3)ccc3ccccc23)cc1OC (centres undefined)	nt	nt	?	i	nt	nt
COc1ccc(OC)c(CNc2ccc3c(c2)CCC3)c1	?	32µM	?	?	i	i
COc1cc(C(=S)N2CCCC2)cc(OC)c1OC	i	40µM	i	i	i	i
COc1cccc(C2=NN(S(C)(=O)=O)C(c3cn(-c4ccccc4)nc3-c3cccs3)C2)c1 (centres undefined)	i	i	i	i	nt	nt
CC1(C)C2CCC(C2)C1(C)NC(=O)CN1CCOCC1 (centres undefined)	50µM	10µM	32µM	?	i	i
CCOC(=O)Cc1csc(NS(=O)(=O)c2ccccc2)n1	i	i	i	i	i	i
COC(=O)c1ccc(N2C(=O)CC(SCC(=O)Nc3ccc(OC)cc3)C2=O)cc1 (centres undefined)	i	nt	i	i	i	i
Cc1ccc(C(=O)NCC(=O)OC(C)C(=O)Nc2ccc(N(C)C)cc2)s1 (centres undefined)	i	39.8µM	i	i	nt	i
CCn1c(C)cc(O)c(C(=O)Nc2cccc(Cl)c2)c1=O	i	i	i	i	nt	i
O=C(C1=C(O)C(=O)N(CCN2CCOCC2)C1c1ccccc1)c1cccs1 (centres undefined)	nt	nt	i	i	i	i
COc1cccc(N2CCN(Cc3ncc(-c4ccccc4)o3)CC2)c1	i	?	i	i	i	?
COc1ccc(C(=S)N2CCCC2)cc1OC	i	i	i	i	i	i
CCN(CC)c1cccc(OCC(=O)N2c3ccccc3CC2C)c1 (centres undefined)	?	10µM	?	i	nt	?
O=C(NCCCn1ccnc1)c1ccc2nccnc2c1	50.1µM	nt	i	i	?	i
Cc1cccc(C(C)(C)C)c1OCCN1CCCC1	i	25.1µM	4.47µM	?	i	i
Cc1ccc(N(CC(=O)Nc2ccc(Cl)cc2)S(=O)(=O)c2cccc3nonc23)cc1	nt	?	?	i	nt	nt
CC1CCCN(S(=O)(=O)c2cc3c4c(c2)CC(=O)N4CCC3)C1 (centres undefined)	i	i	i	i	nt	nt
Cc1ccc(CNC(=O)Cc2c(C(=O)O)c(C)cn2C)cc1	i	i	i	i	nt	nt
COc1ccc(C2C(C(=O)OCC(=O)N3CCCCC3)CCC(=O)N2c2ccc(OC)cc2)cc1 (centres undefined)	i	45µM	i	i	i	i
COc1cc(Cl)c(C)cc1NC(=O)c1cnc(N2CCCCC2)c2ccccc12	i	i	i	i	nt	nt
SMILES	BAZ2B inh	G9a inh	JMJD2A Tudor	HP1b chromo inh	CtBP-E1A blk	Six1-Eya2 inh
Cc1cccc(NNC(=O)C(=O)NNc2cccc(C)c2)c1	i	?	i	i	nt	i
COc1ccccc1CNC(=O)c1cc2ccc3ccc(C)[nH]c3c2n1	i	i	i	i	nt	nt
O=S(=O)(c1ccc(Cl)cc1)c1nc(-c2ccccc2F)oc1NCCCN1CCOCC1	?	79µM	?	i	i	i
COCCCNC(=S)N/N=C/c1ccc2ccccc2c1	?	50.1µM	i	i	i	i
CC/C(=N\NC(=S)Nc1cc(C)ccc1C)c1ccc(OC(F)F)cc1	?	3.2µM	?	?	i	i
CCOC(=O)C1(C)/C(=N/Nc2ccccc2Cl)C(=O)C(=O)N1c1ccccc1 (centres undefined)	50.1µM	3.55µM	39.8µM	?	i	i
CC(C)CN(CCCNC(=O)c1cc(=O)[nH]c2ccc(S(=O)(=O)N3CCCC3)cc12)CC(C)C	i	i	i	i	nt	nt
CC(C)(C)c1ccc(O)c(/C=N\O)c1	i	i	?	i	i	i
CCC(C)C1=CC(=Nc2c(C)n(C)n(-c3ccccc3)c2=O)C=C(C(C)CC)C1=O (centres undefined)	3.55µM	?	?	i	i	i
CCOc1cc(CNC(=O)NC2COc3ccc(OC)cc3C2)cc(OCC)c1OCC (centres undefined)	i	i	i	i	nt	nt
O=C(Cn1c2[n+](c3ccc(C(F)(F)F)cc31)CCCCC2)Nc1ccccc1	i	?	i	i	i	i
Cc1nn(-c2ccccc2)c(N)c1Sc1ccc([N+](=O)[O-])cc1	i	10µM	?	?	i	i
CN(CC(=O)Nc1c(Cl)cccc1Cl)C(=O)CCC(=O)c1ccccc1	i	50µM	i	i	i	i
C/C(=N\OCc1nc2ccccc2c(=O)n1/N=C/c1cc(C)cc([N+](=O)[O-])c1O)c1ccccc1	7.9µM	nt	i	i	i	i
C=C(C)Cn1c(=O)c2c(nc3n2CCN3c2ccc(CC)cc2)n(C)c1=O	i	i	i	i	nt	nt
Nc1nc(SCC(=O)Nc2cccc(Oc3ccccc3)c2)n[nH]1	i	16µM	i	i	nt	i
COc1ccc(N2CCN(C(=O)CCc3c(C)nc4cc(-c5ccc(OC)cc5OC)nn4c3C)CC2)cc1	17.8µM	?	i	i	nt	nt
Cc1ccc(NS(=O)(=O)c2cc(C(=O)N3CCN(CCO)CC3)ccc2C)cc1	50µM	2µM	79µM	i	i	i
CCc1c(CN2CCN(c3cccc(C)c3C)CC2)csc1C	i	i	i	i	nt	nt
Cc1cc(NCc2ccccn2)ccc1Br	50µM	25µM	8.9µM	i	i	i
COc1ccc(N2CCC(CNC(=S)Nc3cc(C)cc(C)c3)C2)cc1 (centres undefined)	3.2µM	?	20µM	16µM	-70	-66
O=C(/C=C/c1cccc(Br)c1)Nc1nn[nH]n1	i	i	?	i	i	i
O=C1Nc2ccccc2C1=Nc1ccc(S(=O)(=O)Nc2nccs2)cc1	i	?	56.2µM	i	i	?
Cc1nn(CC(=O)N2CCN(C34CC5CC(CC(C5)C3)C4)CC2)c(C)c1[N+](=O)[O-]	i	25µM	i	i	i	i
